# Several values for one entry are separate records, joined by “and”; a condition that tells them apart may be missing. Equal entries are not always repeated. Inconclusive results are not listed. Where a call stands in place of a potency, no number is given. Some structures have more than one record in an assay (separate samples or runs), and their calls can disagree. Activity calls are given as the source filed them. Unless noted, calls follow the shape of the full dose curve.
# Key:
# [1] = Nuclear factor erythroid 2-related factor 2/antioxidant responsive element (Nrf2/ARE) small molecule agonists: luciferase reporter gene qHTS assay in human keratinocytes (AID 1919969); also: nearly all actives have a fitted effect of over 35% in size; also: potency is read from the fitted curve at half-maximal effect
# [2] = target: Gonadotropin-releasing hormone receptor (Homo sapiens) (UniProt P30968); experiment: Human gonadotropin-releasing hormone receptor (GnRHR) small molecule agonists, calcium flux assay in GnRHR-HEK293 cells (AID 1920063); also: nearly all actives have a fitted effect of over 35% in size
# Outline: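 Stable human GnRHR HEK293 line. 18 h plating, then calcium dye for 1 h at 37 C. Agonist-mode compound addition from DMSO stocks; fluorescence monitored 3 min.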
# [3] = target: KiSS-1 receptor (Homo sapiens) (UniProt Q969F8); experiment: Human kisspeptin (KISS1R) small molecule agonists, calcium flux assay in KISS1R-HEK293 cells (AID 1920064; active = well fitted activation curve with a large enough effect in the repeat runs)
# Outline: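 After overnight (18 h) culture at 37 C/5% CO2, human KISS1R-HEK293 cells received calcium dye for 1 h, then test compound; emission at 540 nm (excitation 480 nm) was tracked for 3 min.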
# [4] = G protein-coupled receptor (GPCR) small molecule agonists, calcium flux assay: HEK293 wild type cell line counter screen (AID 1920065)
# Outline: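 Following 18 h incubation at 37 C/5% CO2, plates got calcium dye for 1 h; compounds, ATP or DMSO were then pinned in and fluorescence followed kinetically (480/540 nm).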
# [5] = p53 small molecule agonists, cell-based qHTS assay with human liver microsomes (AID 1963577)
# Outline: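 Compounds act here after metabolic activation: human liver microsomes and NADPH, both at 0.5 mg/mL final, were co-added to p53RE-bla cells. Incubation ran 16 h at 37 C, followed by LiveBLAzer detection.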
# [6] = p53 small molecule agonists, cell-based qHTS assay with rat liver microsomes (AID 1963578)
# Outline: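 Read-out is beta-lactamase reporter fluorescence (LiveBLAzer, 2 h, room temperature, dark) in p53RE-bla cells treated 16 h at 37 C with compound, rat liver microsomes and NADPH, both 0.5 mg/mL final.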
# [7] = p53 small molecule agonists, cell-based qHTS assay with human liver microsomes: qHTS cell viability counter screen (AID 1963579); also: nearly all actives have a fitted effect of over 45% in size; also: potency is read from the fitted curve at half-maximal effect
# Outline: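 Cells carrying the p53 response-element beta-lactamase reporter are treated for 16 h at 37 C with test compounds in the presence of human liver microsomes and NADPH (both 0.5 mg/mL final); ATP-based CellTiter-Glo luminescence then reports viability.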
# [8] = p53 small molecule agonists, cell-based qHTS assay with rat liver microsomes: qHTS cell viability counter screen (AID 1963580); also: nearly all actives have a fitted effect of over 45% in size; also: potency is read from the fitted curve at half-maximal effect
# Outline: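 Luminescent ATP readout (CellTiter-Glo, 30 min at room temperature) reports viability of p53RE-bla HCT-116 cells after 16 h at 37 C with test compounds under metabolic activation by rat liver microsomes and NADPH at 0.5 mg/mL final each.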
# [9] = p53 small molecule agonists, cell-based qHTS assay: qHTS cell viability counter screen (AID 1963581); also: nearly all actives have a fitted effect of over 45% in size; also: potency is read from the fitted curve at half-maximal effect
# Outline: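 qHTS counter screen: 16 h compound exposure at 37 C of p53RE-bla HCT-116 cells (4,000 per well, seeded 5 h prior), cell viability by ATP luminescence.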
# [10] = p53 small molecule agonists, cell-based qHTS assay (AID 1963582; active = well fitted activation curve with a large enough effect in the signal ratio in the repeat runs, not every such curve was filed as active; the % refers to the signal ratio)
# Outline: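 Measured: fluorescence from cleaved LiveBLAzer substrate. System: p53RE-bla cells, 16 h compound treatment at 37 C, 2 h substrate step at room temperature.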
# [11] = target: 5-hydroxytryptamine receptor 2A (Homo sapiens) (UniProt P28223); experiment: 5-hydroxytryptamine receptor 2A (HTR2A) small molecule antagonists, cell-based qHTS assay (AID 1963586); also: nearly all actives have a fitted effect of over 45% in size
# Outline: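 CHO cells stably expressing human HTR2A were plated for 18 h at 37 C, then loaded with calcium dye for 1 h. Compounds were preincubated 5 min at room temperature before DOI (4 nM solution) was added. Kinetic fluorescence was read for 3 min.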
# [12] = target: 5-hydroxytryptamine receptor 2A (Homo sapiens) (UniProt P28223); experiment: 5-hydroxytryptamine receptor 2A (HTR2A) small molecule agonists, cell-based qHTS assay (AID 1963587); also: nearly all actives have a fitted effect of over 30% in size; also: potency is read from the fitted curve at half-maximal effect
# Outline: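 HTR2A-CHO cells, plated 18 h at 37 C/5% CO2, dye-loaded 1 h at 37 C; compounds in DMSO added by pin tool (agonist mode). Intracellular calcium flux read as kinetic fluorescence on FDSS over 2 min at 1 s intervals.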
# [13] = target: Muscarinic acetylcholine receptor M1 (Homo sapiens) (UniProt P11229); experiment: Cholinergic receptor muscarinic 1 (CHRM1) small molecule antagonists, cell-based qHTS assay (AID 1963588); also: nearly all actives have a fitted effect of over 40% in size
# Outline: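 Compounds were tested at 15 concentrations in three independent runs. Dye-loaded CHRM1-CHO cells were exposed 5 min at room temperature before stimulation by acetylcholine added at 50nM. Intracellular calcium was read kinetically on FDSS for 3 min.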
# [14] = target: Muscarinic acetylcholine receptor M1 (Homo sapiens) (UniProt P11229); experiment: Cholinergic receptor muscarinic 1 (CHRM1) small molecule agonists, cell-based qHTS assay (AID 1963589); also: nearly all actives have a fitted effect of over 35% in size
# Outline: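 Kinetic fluorescence (1 s intervals) of calcium-sensitive dye in human M1 CHO cells after compound addition; cells pre-incubated 18 h at 37 C/5% CO2 and dye-loaded 1 h.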
# [15] = cAMP Responsive Elements (CRE) small molecule agonists, cell-based qHTS assay (AID 1963590)
# Outline: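 Test agents in DMSO were incubated 3 h at 37 C/5% CO2 with CRE-bla HEK 293T cells seeded 18 h earlier; LiveBLAzer B/G FRET substrate was added and read after 2 h at room temperature.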
# [16] = cAMP Responsive Elements (CRE) small molecule antagonists, cell-based qHTS assay (AID 1963591; active = well fitted inhibition curve with a large enough effect in the signal ratio in the repeat runs, not every such curve was filed as active; the % refers to the signal ratio)
# Outline: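 Reporter line CRE-bla HEK 293T in dialyzed-FBS DMEM; cells preincubated 18 h, treated 3 h with compound plus NKH477 (0.25 uM final); LiveBLAzer FRET, 2 h RT.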
# [17] = target: Beta-2 adrenergic receptor (Homo sapiens) (UniProt P07550); experiment: Adrenergic beta2 receptor (ADRB2) small molecule antagonists, cell-based qHTS assay (AID 1963592); also: series mostly up to about 92 µM; nearly all actives have a fitted effect of over 50% in size
# Outline: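 Assay format: CHO-ADRB2 cells, 18-20hr seeding at 37C/5% CO2, then compound plus 1nM isoproterenol agonist mix for 0.5hr RT. Homogeneous time-resolved fluorescence cAMP detection after 1hr, expressed as 665/615 nm ratio.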
# [18] = target: D(2) dopamine receptor (Homo sapiens) (UniProt P14416); experiment: Dopamine D2 receptor (DRD2) small molecule agonists, cell-based qHTS assay (AID 1963594); also: nearly all actives have a fitted effect of over 35% in size
# Outline: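 HEK293 cells stably expressing DRD2 were cultured 24 h at 37 C, then given Ro20-1724 (0.1 mM final) and compounds for 10 min at room temperature. NKH477 (200nM) was then added for 30 min. cAMP was read by HTRF.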
# [19] = target: D(2) dopamine receptor (Homo sapiens) (UniProt P14416); experiment: Dopamine D2 receptor (DRD2) small molecule antagonists, cell-based qHTS assay (AID 1963595; active = well fitted inhibition curve with a large enough effect in the signal ratio in the repeat runs, with a control signal flat; the % refers to the signal ratio)
# Outline: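 DRD2-HEK293; 0.1 mM Ro20-1724; cpd 10 min RT; NKH477 200 nM + quinpirole 12 nM, 30 min RT; HTRF cAMP (cAMP-d2/anti-cAMP cryptate), 665/620 nm ratio after 1 h.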
# [20] = target: Beta-2 adrenergic receptor (Homo sapiens) (UniProt P07550); experiment: Adrenergic beta2 receptor (ADRB2) small molecule agonists, cell-based qHTS assay (AID 1963593);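 also: CHO cells stably overexpressing human ADRB2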
# Outline: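 CHO cells stably over-expressing ADRB2 were plated overnight at 37C, then dosed with compounds plus a stimulation mix containing 100uM IBMX and 25uM Ro-20-1724 for 0.5hr at room temperature. cAMP was measured by HTRF competition, 1hr.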
# Sequence of 5-hydroxytryptamine receptor 2A (Homo sapiens) (P28223 whole entry, looked up): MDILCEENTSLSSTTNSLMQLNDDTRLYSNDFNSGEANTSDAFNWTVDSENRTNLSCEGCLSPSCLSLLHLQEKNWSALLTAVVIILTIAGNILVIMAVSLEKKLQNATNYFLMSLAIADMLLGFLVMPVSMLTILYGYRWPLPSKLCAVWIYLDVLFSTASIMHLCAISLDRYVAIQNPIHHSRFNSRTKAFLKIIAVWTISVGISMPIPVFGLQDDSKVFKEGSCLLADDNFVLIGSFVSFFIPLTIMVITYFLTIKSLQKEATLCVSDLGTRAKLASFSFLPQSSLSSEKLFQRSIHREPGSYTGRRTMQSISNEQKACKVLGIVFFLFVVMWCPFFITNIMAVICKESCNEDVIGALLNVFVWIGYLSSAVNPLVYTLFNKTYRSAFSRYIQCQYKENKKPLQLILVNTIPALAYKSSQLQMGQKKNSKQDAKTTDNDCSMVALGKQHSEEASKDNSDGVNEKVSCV
# Sequence of D(2) dopamine receptor (Homo sapiens) (P14416 whole entry, looked up): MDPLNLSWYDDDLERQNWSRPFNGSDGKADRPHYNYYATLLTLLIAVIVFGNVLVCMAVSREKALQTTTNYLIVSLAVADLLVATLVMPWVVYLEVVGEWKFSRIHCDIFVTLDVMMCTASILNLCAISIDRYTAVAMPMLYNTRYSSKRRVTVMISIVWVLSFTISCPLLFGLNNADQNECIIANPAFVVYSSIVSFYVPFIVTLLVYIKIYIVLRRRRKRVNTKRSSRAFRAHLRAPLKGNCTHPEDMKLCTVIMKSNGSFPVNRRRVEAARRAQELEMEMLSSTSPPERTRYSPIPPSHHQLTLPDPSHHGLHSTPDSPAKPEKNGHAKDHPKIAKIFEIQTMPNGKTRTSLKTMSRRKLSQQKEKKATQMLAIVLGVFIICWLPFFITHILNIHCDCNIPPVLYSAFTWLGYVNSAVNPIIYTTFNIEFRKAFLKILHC
# Sequence of Gonadotropin-releasing hormone receptor (Homo sapiens) (P30968 whole entry, looked up): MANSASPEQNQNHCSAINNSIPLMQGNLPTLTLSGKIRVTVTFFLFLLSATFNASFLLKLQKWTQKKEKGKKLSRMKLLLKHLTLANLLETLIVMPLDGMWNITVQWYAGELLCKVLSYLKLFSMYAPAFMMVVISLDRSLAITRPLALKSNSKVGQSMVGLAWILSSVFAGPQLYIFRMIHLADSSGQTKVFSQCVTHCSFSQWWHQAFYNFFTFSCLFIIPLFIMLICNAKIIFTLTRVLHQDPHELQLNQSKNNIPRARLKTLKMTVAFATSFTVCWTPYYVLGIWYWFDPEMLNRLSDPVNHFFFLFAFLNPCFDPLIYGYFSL
# Sequence of KiSS-1 receptor (Homo sapiens) (Q969F8 whole entry, looked up): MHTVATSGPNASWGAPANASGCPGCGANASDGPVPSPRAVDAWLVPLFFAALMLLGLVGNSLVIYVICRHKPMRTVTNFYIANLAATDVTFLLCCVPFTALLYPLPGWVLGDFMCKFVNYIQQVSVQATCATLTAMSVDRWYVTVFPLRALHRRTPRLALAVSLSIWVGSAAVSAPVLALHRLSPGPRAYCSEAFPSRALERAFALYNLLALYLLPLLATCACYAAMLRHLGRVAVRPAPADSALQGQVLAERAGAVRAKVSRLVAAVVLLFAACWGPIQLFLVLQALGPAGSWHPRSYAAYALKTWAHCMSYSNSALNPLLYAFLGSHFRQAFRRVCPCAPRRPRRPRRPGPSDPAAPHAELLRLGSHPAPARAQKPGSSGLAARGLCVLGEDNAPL
# Sequence of Beta-2 adrenergic receptor (Homo sapiens) (P07550 whole entry, looked up): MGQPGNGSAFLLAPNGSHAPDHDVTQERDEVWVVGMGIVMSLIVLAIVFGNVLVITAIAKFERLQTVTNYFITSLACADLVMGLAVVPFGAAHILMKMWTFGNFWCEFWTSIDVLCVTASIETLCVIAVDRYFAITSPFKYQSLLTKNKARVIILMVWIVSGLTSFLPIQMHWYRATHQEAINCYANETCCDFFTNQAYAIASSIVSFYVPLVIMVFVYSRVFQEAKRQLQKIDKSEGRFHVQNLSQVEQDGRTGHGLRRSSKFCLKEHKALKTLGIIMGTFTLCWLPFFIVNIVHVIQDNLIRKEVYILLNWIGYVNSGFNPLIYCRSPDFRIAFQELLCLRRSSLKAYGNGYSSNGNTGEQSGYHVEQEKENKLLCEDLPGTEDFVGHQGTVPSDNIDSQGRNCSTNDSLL
# Sequence of Muscarinic acetylcholine receptor M1 (Homo sapiens) (P11229 whole entry, looked up): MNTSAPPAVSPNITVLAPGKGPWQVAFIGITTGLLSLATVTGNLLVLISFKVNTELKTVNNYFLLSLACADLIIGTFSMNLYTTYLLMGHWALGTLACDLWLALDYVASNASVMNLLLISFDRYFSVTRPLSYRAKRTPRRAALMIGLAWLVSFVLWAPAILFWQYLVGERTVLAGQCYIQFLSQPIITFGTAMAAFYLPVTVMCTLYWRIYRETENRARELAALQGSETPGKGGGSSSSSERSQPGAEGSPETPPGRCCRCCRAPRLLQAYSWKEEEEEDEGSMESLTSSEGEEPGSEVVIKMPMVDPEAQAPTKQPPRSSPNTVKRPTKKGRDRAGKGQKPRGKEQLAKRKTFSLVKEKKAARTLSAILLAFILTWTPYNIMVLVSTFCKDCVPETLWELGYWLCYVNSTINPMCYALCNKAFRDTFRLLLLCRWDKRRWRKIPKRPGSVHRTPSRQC
SMILES,Potency [1],Potency [2],Potency [3],Potency [4],Potency [5],Potency [6],Potency [7],Potency [8],Potency [9],Potency [10],Potency [11],Potency [12],Potency [13],Potency [14],Potency [15],Potency [16],Potency [17],Potency [18],Potency [19],Potency [20]
CC(C)(C)c1cc(O)ccc1O,24.3 µM (active) and 30.6 µM (active),inactive,inactive,inactive,inactive,inactive,inactive,inactive,inactive,inactive,inactive,inactive,inactive,inactive,inactive,inactive,inactive,–,–,–
OC(Cc1ccccc1Cl)(Cn1[nH]cnc1=S)C1(Cl)CC1 (stereo unspecified),10.9 µM (active),inactive,inactive,inactive,inactive,inactive,inactive,inactive,inactive,–,–,38.9 µM (active),inactive,inactive,inactive,inactive,inactive,inactive,inactive,–
C[C@H]1O[C@@H](O[C@H]2[C@@H](O)C[C@H](O[C@H]3[C@@H](O)C[C@H](O[C@H]4CC[C@@]5(C)[C@H](CC[C@@H]6[C@@H]5CC[C@]5(C)[C@@H](C7=CC(=O)OC7)CC[C@]65O)C4)O[C@@H]3C)O[C@@H]2C)C[C@H](O)[C@@H]1O,61.5 nM (active) and 119 nM (active),inactive,inactive,inactive,inactive,inactive,46.1 nM (active) and inactive,0.073 µM (active),81.9 nM (active) and 79.3 nM (active),–,–,–,–,–,–,–,inactive,inactive,inactive,inactive
O=[N+]([O-])c1ccc(O)c([N+](=O)[O-])c1,inactive,inactive,inactive,inactive,inactive,inactive,inactive,–,inactive,inactive,inactive,inactive,inactive,inactive,–,–,inactive,inactive,inactive,–
CN/C(=N\[N+](=O)[O-])NCc1cnc(Cl)s1,inactive,inactive,inactive,inactive,inactive,inactive,inactive,inactive,inactive,inactive,inactive,inactive,inactive,inactive,inactive,–,inactive,inactive,inactive,inactive
ClC1=C(Cl)[C@]2(Cl)[C@H]3[C@H]([C@@H]4C=C[C@H]3C4)[C@@]1(Cl)C2(Cl)Cl,inactive,inactive,inactive,inactive,inactive,inactive,inactive,inactive,inactive,inactive,inactive,–,inactive,inactive,inactive,inactive,–,inactive,–,–
CC(C)c1c(CN(C)C(C)Cc2ccccc2)n(C)n(-c2ccccc2)c1=O (stereo unspecified),inactive,inactive,inactive,inactive,inactive,inactive,inactive,inactive,inactive,inactive,–,inactive,inactive,inactive,–,–,inactive,inactive,inactive,inactive
CCOc1cc(Oc2ccc(C(F)(F)F)cc2Cl)ccc1[N+](=O)[O-],inactive,inactive,inactive,inactive,inactive,inactive,inactive,inactive,inactive,inactive,inactive,inactive,inactive,inactive,–,inactive,inactive,–,–,–
CSC1=N[C@@](C)(c2ccccc2)C(=O)N1Nc1ccccc1,inactive,inactive,inactive,inactive,inactive,inactive,inactive,inactive,inactive,–,inactive,inactive,–,inactive,inactive,inactive,inactive,inactive,inactive,inactive
O=C(Cc1ccccc1)OCCc1ccccc1,inactive,inactive,inactive,inactive,inactive,inactive,inactive,inactive,inactive,inactive,–,inactive,–,inactive,inactive,inactive,–,inactive,inactive,–
CN[C@@H](C)[C@H](O)c1ccccc1,inactive,inactive,inactive,inactive,inactive,inactive,inactive,inactive,inactive,inactive,inactive,inactive,inactive,inactive,inactive,–,inactive,inactive,inactive,inactive
CC(C)[C@@H](Nc1ccc(C(F)(F)F)cc1Cl)C(=O)OC(C#N)c1cccc(Oc2ccccc2)c1 (stereo partly specified),inactive,inactive,inactive,inactive,inactive,inactive,inactive,inactive,–,inactive,inactive,inactive,inactive,–,–,inactive,inactive,inactive,inactive,inactive
O=C(N[C@H](c1ccccc1)[C@@H]1CN2CCC1CC2)c1c(Cl)ccc(C(F)(F)F)c1Cl,inactive,inactive,inactive,inactive,inactive,inactive,inactive,inactive,inactive,inactive,inactive,inactive,–,inactive,–,–,inactive,–,inactive,inactive
Nc1c(Cl)c(F)nc(OCC(=O)O)c1Cl,inactive,inactive,inactive,inactive,inactive,inactive,inactive,inactive,–,inactive,inactive,inactive,inactive,inactive,–,inactive,–,inactive,inactive,–
Clc1cc(Cl)c(-c2cc(Cl)c(Cl)cc2Cl)cc1Cl,inactive,inactive,inactive,inactive,inactive,inactive,inactive,inactive,inactive,inactive,inactive,inactive,inactive,inactive,inactive,inactive,inactive,inactive,–,–

# — PubChem BioAssay (Tox21)
